Bioassay records from PubChem.
Most compounds without a hit are left out; they make up all but 0.95% or so of the library.
RE007 growth inh: less growth of the S. pombe RE007 Vpr strain | Potency, µM (titrated, usually from 92.2 µM), without a hit: at the top dose activity change, negative = less growth, most hits filed as inhibitors | S. pombe RE007 Vpr strain, BacTiter-Glo ATP luminescence, 24 h | AID 651644 | 0.21% of 360,000 active; active = well fitted falling curve with a large enough effect; inconclusive = small, poorly fitted or top-dose-only effect; inactive = no such curve, though single readings can be large or run the other way; note: nearly all actives have a fitted effect of over 50% in size
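Fission yeast RE007 carrying one integrated HIV-1 vpr copy, seeded at OD 0.01 in PMG+AL medium with 23 nL pinned compound. Grown 24 h at 30 degrees; viability read by BacTiter-Glo luminescence after 5 min.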
Tb PYK inh: T. brucei pyruvate kinase inhibition | 0.12% of 410,000 active | TbPYK enzyme, Kinase-Glo Plus ATP luminescence, 45 min | Potency, µM (doses to about 76.8 µM), without a hit: at the top dose activity, negative = inhibition, usual class: inhibitors | Q57TT1 | AID 624173; note: nearly all actives have a fitted effect of over 50% in size
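Luminescent Kinase-Glo Plus end-point after 45 min room-temperature reaction of T. brucei pyruvate kinase started with 130 uM ADP (final). Buffer TEA 50 mM pH 7.2 with KCl, MgCl2, BSA, Tween-20; titration-based qHTS with fitted concentration-effect curves.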
LmPK inh: LmPK (Leishmania mexicana) enzyme inhibition; purified LmPK, Kinase-Glo ATP luminescence, 1 h; Q27686; Potency, µM (highest dose often 57.5 µM), inactives show top-dose activity change, negative = inhibition, actives largely listed as inhibitors; 0.37% of 290,000 active; AID 1721
Target sequence (Q27686 whole entry, looked up): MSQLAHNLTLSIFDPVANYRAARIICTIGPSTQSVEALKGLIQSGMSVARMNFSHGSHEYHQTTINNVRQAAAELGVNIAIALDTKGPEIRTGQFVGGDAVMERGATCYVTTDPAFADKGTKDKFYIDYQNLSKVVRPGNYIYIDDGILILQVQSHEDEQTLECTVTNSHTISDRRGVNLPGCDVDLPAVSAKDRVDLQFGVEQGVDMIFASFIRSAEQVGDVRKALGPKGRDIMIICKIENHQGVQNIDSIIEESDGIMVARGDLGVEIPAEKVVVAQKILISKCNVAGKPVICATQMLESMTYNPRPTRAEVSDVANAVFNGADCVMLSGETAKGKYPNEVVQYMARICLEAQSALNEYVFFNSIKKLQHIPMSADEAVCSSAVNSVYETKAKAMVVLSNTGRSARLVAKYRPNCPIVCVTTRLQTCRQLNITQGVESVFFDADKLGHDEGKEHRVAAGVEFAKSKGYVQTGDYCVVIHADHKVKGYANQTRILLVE
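Pyruvate kinase activity monitored as ATP production (luciferase luminescence). Conditions: 0.1 nM enzyme, 0.5 mM PEP, 0.1 mM ADP, 1 h, RT; normalized against uninhibited and no-enzyme wells.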
Giardia FBPA inh: inhibitors of Giardia lamblia fructose-1,6-bisphosphate aldolase; A8B2U2; purified Giardia FBPA; Potency, µM (titrated, usually from 59.6 µM), for the others: at the highest dose activity, negative = inhibition, most hits filed as inhibitors; 0.71% of 290,000 active; note: nearly all actives have a fitted effect of over 55% in size
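Giardia FBPA (40 nM reagent) was preincubated 10 min at RT with compound (up to 57.5 uM final), then substrate plus GAPDH/TPI/NAD/arsenate coupling system with diaphorase/resazurin was added; resorufin fluorescence (525/598 nm) was read after 20 min.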
* = called active by the depositor; ? = inconclusive; . = not tested or not shown; [ ] = dose if it differs, or a comment. Unless noted, calls come from the whole dose curve; as a rule, active = well fitted curve in the direction sought with a large enough effect; inconclusive = small, poorly fitted or top-dose-only effect, or another doubt; inactive = no such curve, though single readings can be large; an effect the other way counts as inactive or inconclusive. % is set by controls: 0 for no effect and ±100 for the full control effect; potency is the fitted concentration of half-maximal effect.

SMILES	RE007 growth inh	Tb PYK inh	LmPK inh	Giardia FBPA inh
O=c1c2cc([N+](=O)[O-])ccc2sn1-c1ccccc1	5.62µM*	4.47µM*	.	.
Cc1sc2ccc3sccc3c2[n+]1C	1.6%	8.91µM*	0.5%	-14.7%
N#CC1(NC(=O)COC(=O)c2ccccc2[N+](=O)[O-])CCCCC1	-2.3%	-14.6%	.	.
O=C(Nc1cccc(Cl)c1)OCC#CCCl	.	.	.	7.06µM*
Clc1ccccc1/C=C/c1nc(-c2ccccn2)no1	?	-13.9%	3.98µM*	-0.4%
O=C(O)CCCN1C(=O)/C(=C/c2ccc(-c3nc4ccccc4s3)o2)SC1=S	-5.0%	-10.9%	3.1%	-21.7%
O=C1[C@H]2[C@H]3[C@H](O)[C@H](O)C/C(=N/OCc4ccccc4)[C@H]3CC[C@@H]2C(=O)N1c1cccc(Oc2ccccc2)c1	.	.	.	-1.2%[12.9 µM]
CCOC(=O)c1c(C)oc2c1c(CN1CCN(C(=O)OCC)CC1)c(O)c1ccccc12	-16.0%	-11.1%	0.8%	?
COc1ccc(N2C(=O)CC(Sc3n[nH]c(-c4cccc(C)c4)n3)C2=O)cc1 (stereo unspecified)	20µM*	-14.4%	4.8%	-21.8%
c1ccc(-c2noc(-c3ccncc3)n2)nc1	?	?	12.6µM*	-0.6%
CCCCn1nnc(NC(=S)NC(=O)c2cccs2)n1	.	-3.8%	-8.9%	?
Cc1ccc(C)c(NNC(=O)C(=O)NNc2cc(C)ccc2C)c1	16.2%	0.3%	7.8%	-8.0%
Clc1ccc(-c2nc3ccccc3[nH]2)cn1	-16.8%	-9.1%	25.1µM*	?
CCCn1c(-c2ccc(F)cc2)nc2c(NCC(C)(C)CN(C)C)nc(C)nc21	.	.	.	-0.8%
C=C(C)CC1(c2ccccc2)Oc2ccccc2-c2nc3cc(Cl)c(Cl)cc3nc21 (stereo unspecified)	.	.	.	-1.4%[12.9 µM]
COc1cccc(F)c1C(C[N+](=O)[O-])c1c(N)n(C)c(=O)n(C)c1=O (stereo unspecified)	15.8µM*	-1.0%	12.7%	-3.5%
COc1cccc(-c2nc(-c3ccccn3)no2)c1	?	?	12.6µM*	.
NC(CO)C(=O)NNCc1ccc(O)c(O)c1O (stereo unspecified)	6.8%	-6.3%	-1.5%	7.92µM*
COc1ccccc1N(C(C)=O)C1=C(Cl)C(=O)c2ccccc2C1=O	12.6µM*	?	.	.
c1ccc2sc(-c3ccc4c(c3)OCO4)nc2c1	?	?	10µM*	-1.1%
c1ccc(-c2noc(C3CCCCC3)n2)nc1	35.5µM*	2.6%	?	0.5%
CC1COc2ccccc2C1=O (stereo unspecified)	.	.	.	2.6%
CCOc1ccc(N=Cc2c(C)[nH]n(-c3nc4ccccc4[nH]3)c2=O)cc1	3.98µM*	?	22.4µM*	-3.8%
CC1=C(C(=O)Nc2cccc(Cl)c2)C2(CCCCCC2)OC1=O	.	-0.1%	.	.
CCOC(=O)CCN1C(=O)[C@H]2[C@H]3[C@H](O)[C@H](O)C/C(=N/NC(=O)OCc4ccc(OC)cc4)[C@H]3CC[C@@H]2C1=O	.	.	.	4.3%[12.9 µM]
SMILES	RE007 growth inh	Tb PYK inh	LmPK inh	Giardia FBPA inh
c1ccc(-c2noc(-c3ccc4ccccc4c3)n2)nc1	?	-18.0%	6.31µM*	1.4%
N/C(=N\OC(=O)c1ccc2c(c1)OCO2)c1ccncc1	-19.2%	-3.7%	25.1µM*	2.0%
C=CCn1c(-c2ccccc2)c[nH]c1=S	11.3%	?	12.6µM*	-19.2%
OC[C@H]1O[C@@H](n2cnc3c2NC=NC[C@@H]3O)C[C@H]1O	.	0.0%	.	.
CCCn1c(-c2ccc(F)cc2)n[nH]c1=S	5.1%	?	?	11.2%
Cc1ccccc1C(=O)N1CC/C(=N/OS(=O)(=O)O)c2ccc(Cl)cc21	.	-8.0%	.	.
NC(=O)/C=C/C(=O)Nc1ccc(Cl)cc1	11.2µM*	1.1%	9.0%	3.7%
COc1ccc(-c2nc3ccccc3s2)cc1	?	?	12.6µM*	-4.9%
O=C(Nc1cccc(-c2nc3ccccc3s2)c1)c1ccc2c(c1)OCO2	0.5%	0.0%	0.9%	.
O=C(/C=C/c1cccs1)N1CCc2ccccc21	.	?	14.1µM*	-9.5%
C=CCOc1c(Br)cc(CNc2ccc(NC(=O)C(C)C)c(OC)c2)cc1OCC	3.1%	3.0%	2.8%	8.89µM*
Cc1ccc(-c2nc(-c3ccncc3)no2)cc1	-16.8%	4.2%	-10.7%	10.0%
COc1ccc(COC(=O)N/N=C2/C[C@@H](O)[C@@H](O)[C@@H]3[C@@H]4C(=O)N(Cc5ccc6c(c5)OCO6)C(=O)[C@H]4CC[C@H]23)cc1	.	.	.	-3.4%[12.9 µM]
Cn1cnc2nc[nH]c2c1=S	8.1%	-12.5%	.	.
C/C(=N\Nc1nc2ccccc2s1)c1cccs1	35.5µM*	-8.2%	-5.8%	-5.2%
CCOc1ccccc1-c1c2cc(O)c(=O)cc-2oc2cc(O)c(O)cc12	?	?	-15.0%	6.29µM*
c1ccc(-c2noc(-c3cccnc3)n2)nc1	-10.5%	-29.0%	14.1µM*	0.2%
Cc1cccc(N=C2c3cc([N+](=O)[O-])ccc3-c3c2cc([N+](=O)[O-])cc3[N+](=O)[O-])c1	22.4µM*	-0.5%	.	.
CCCCOc1ccc(N2C(=O)CC(NCCc3ccc(S(N)(=O)=O)cc3)C2=O)cc1 (stereo unspecified)	63.1µM*	-5.2%	4.3%	-7.3%
CC(C)Cn1c(-c2csc3ccccc23)n[nH]c1=S	10.9%	?	14.1µM*	11.2%
CC1(C)CC/C(=C\c2ccc(Cl)cc2)C1(O)Cn1cncn1 (stereo unspecified)	.	-5.7%[157 µM]	.	.
COc1ccc(Cn2c(-c3ccc(OC)cc3)n[nH]c2=S)cc1	13.5%	?	?	23.6%
CCCc1cc(-c2n[nH]c(=S)n2C(C)c2ccccc2)cs1 (stereo unspecified)	4.1%	-41.0%	22.4µM*	-0.2%
N#Cc1cccc(CS(=O)(=O)c2ccccc2)c1	.	.	.	-0.8%
COc1ccccc1-c1cc(N(C)Cc2ccco2)ncn1	.	.	.	-4.4%
SMILES	RE007 growth inh	Tb PYK inh	LmPK inh	Giardia FBPA inh
COc1cccc(C(C[N+](=O)[O-])c2c(C)[nH]n(-c3ccccc3)c2=O)c1 (stereo unspecified)	?	-6.7%	9.9%	12.6µM*
O=C1OC2(c3ccc(O)cc3Oc3cc(O)ccc32)c2ccccc21	.	3.5%	.	12.8%
Cc1ccc(C(=O)N2CCCCC2)cc1NC1=C(Cl)C(=O)N(Cc2ccccc2)C1=O	1.8%	-11.9%	.	.
N#Cc1ccc2c(c1)nnn2-c1ccccc1	-3.8%	7.5%	.	.
COc1cc(C(C[N+](=O)[O-])c2c(N)n(C)c(=O)n(C)c2=O)ccc1O (stereo unspecified)	?	-0.8%	4.0%	-14.8%
COc1cc(OC)cc(C(=O)Nc2cccc3ccccc23)c1	2.9%	5.1%	6.8%	-1.5%
COc1ccc(CNc2ncnc3ccc(-c4ccccc4OC)cc23)c(OC)c1	.	.	.	0.2%
Cc1cc(C)c(S(=O)(=O)/N=C2/C=C(SCC(=O)O)C(=O)c3ccccc32)cc1C	?	?	-1.1%	15.8µM*
CCOC(=O)c1c(C)oc2c1c(C(c1ccncc1)N1CCOCC1)c(O)c1ccccc12 (stereo unspecified)	39.8µM*	-11.9%	-2.1%	?
